From PubChem BioAssay (NCI) come the findings set out here.

Test systems include NCI-H23 lung; NCI-H226 lung; NCI-H322M lung; HOP-62 NSCLC; HOP-92 NSCLC; NCI-H522 lung; A549/ATCC NSCLC; 786-0 renal; COLO 205 colon; DU-145 prostate; K-562 leukemia; MALME-3M melanoma; MDA-MB-231 breast; RXF 393 renal; SF-268 CNS; SF-295 CNS; SF-539 CNS; UACC-257 melanoma; M14 melanoma; NCI-H460 lung.
Common to all, as to assay: NCI-60 one-dose screen, 48 h (100 = growth as untreated, 0 = no growth, -100 = all killed)
Conditions in all cases: 10 µM unless noted

SMILES strings stand for the structures. About 83,000 compounds went through this panel and 20% of them were active in at least one assay; those are over-represented in the sample as a whole.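 Treatment: one concentration, 48 hours, 96-well format. Scoring: percent growth, with anything below 10 considered active.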 Values without a mark were called inactive. Calls of active or inactive are those of the source.

Regarding `C=C1C(=O)O[C@H]2[C@H]1CC/C(COC(=O)NCc1nc3ccccc3[nH]1)=C\CC[C@@]1(C)O[C@@H]21`, the growth in the assay on NCI-H23 lung is 87.2%; in the assay on NCI-H226 lung, 88.4%; with NCI-H322M lung, 112%; in the assay on HOP-62 NSCLC it was 95%; with HOP-92 NSCLC, 136%; in the assay with NCI-H522 lung it was -43.9% (active). The growth in the assay with A549/ATCC NSCLC was 94.6%; with 786-0 renal, 101%; in the assay on COLO 205 colon it was 18.8%; in the assay on DU-145 prostate, 80.1%; in the assay with K-562 leukemia, 24.7%; in the assay on MALME-3M melanoma, 86.8%. The growth was 90.8% in the assay with MDA-MB-231 breast; 67.2% in the assay on RXF 393 renal; 105% in the assay with SF-268 CNS; 106% in the assay on SF-295 CNS; 77.9% in the assay on SF-539 CNS; 94.9% in the assay on UACC-257 melanoma. The growth in the assay with M14 melanoma is 77.5%.

Turning to `Cc1cnc(-c2ccc(-c3ccc(NC(=O)Nc4c(F)cc(F)cc4F)cc3F)c3c2C(=O)NC3)[nH]1`, the growth is 20.8% with NCI-H23 lung; 65.6% with NCI-H226 lung; 43.1% with NCI-H322M lung; 53.2% in the assay on HOP-62 NSCLC; -29.5% (active) in the assay on NCI-H460 lung; 70.8% in the assay on HOP-92 NSCLC. Further, the growth is 37.2% in the assay with NCI-H522 lung; 45.2% with A549/ATCC NSCLC; 23.1% in the assay on 786-0 renal; 20.5% in the assay on COLO 205 colon; 7.83% (active) in the assay on DU-145 prostate; 22.1% in the assay with K-562 leukemia. The growth in the assay on MALME-3M melanoma is -3.16% (active); in the assay on MDA-MB-231 breast, 36.5%; with RXF 393 renal, 21.5%; with SF-268 CNS, 39.2%; in the assay with SF-295 CNS, 58.8%; with SF-539 CNS, 56.1%. Moreover, the growth in the assay on UACC-257 melanoma is 43.8%; in the assay on M14 melanoma, 16.1%.

On to `COc1ccc(Nc2nc(SCC(C)C)nc(-c3ccc(F)cc3)c2C#N)cc1`, for which the growth was 79.1% in the assay on NCI-H23 lung; 75.1% in the assay on NCI-H226 lung; 97% with NCI-H322M lung; 73.8% with HOP-62 NSCLC; 52.4% in the assay with NCI-H460 lung; 77.2% in the assay with HOP-92 NSCLC. For the same compound, the growth in the assay with NCI-H522 lung is 35.5%; in the assay with A549/ATCC NSCLC, 62.5%; in the assay on 786-0 renal it was 60.8%; in the assay on COLO 205 colon, 72.4%; with DU-145 prostate it was 79.4%; in the assay on K-562 leukemia, 19.3%. Also, the growth was 61.9% in the assay on MALME-3M melanoma; 89.3% in the assay with MDA-MB-231 breast; 74% in the assay with RXF 393 renal; 74.9% in the assay on SF-268 CNS; 40.6% in the assay with SF-295 CNS; 66.1% with SF-539 CNS. Moreover, the growth with UACC-257 melanoma was 73%; with M14 melanoma, 49.3%.

In the case of `CC1CCCN(CCCCCOc2ccc3oc4ccccc4c(=O)c3c2)C1` (centres undefined), the growth was 75% in the assay on NCI-H23 lung; 104% in the assay with NCI-H226 lung; 76.9% with NCI-H322M lung; 91.3% with HOP-62 NSCLC; 75.5% in the assay with NCI-H460 lung; 90.2% in the assay with HOP-92 NSCLC. The growth in the assay on NCI-H522 lung was 67.4%; in the assay on A549/ATCC NSCLC it was 68.7%; in the assay with 786-0 renal, 69.8%; with COLO 205 colon it was 36.1%; in the assay on DU-145 prostate, 85.1%; in the assay on K-562 leukemia it was 17.3%. Also, the growth in the assay on MALME-3M melanoma is 4.45% (active); with MDA-MB-231 breast, 67.8%; in the assay with RXF 393 renal, 60.8%; in the assay on SF-268 CNS it was 72.5%; in the assay with SF-295 CNS it was 72.9%; in the assay on SF-539 CNS it was 77.2%. The results for the growth with UACC-257 melanoma and with M14 melanoma were -18.8% (active) and 5.02% (active), respectively.

For `COc1ccc(-c2nc(C#N)c(NCC(c3ccco3)N3CCCC3)o2)cc1` (centres undefined), the growth was 53.7% in the assay with NCI-H23 lung; 101% in the assay with NCI-H226 lung; 43.3% in the assay on NCI-H322M lung; 47.1% with HOP-62 NSCLC; 24.1% with NCI-H460 lung; 58.2% in the assay with HOP-92 NSCLC. The growth in the assay on NCI-H522 lung was 30.6%; with A549/ATCC NSCLC, 43.7%; in the assay with 786-0 renal, 34%; with COLO 205 colon, 19.9%; in the assay on DU-145 prostate, 49.2%; in the assay with K-562 leukemia it was 20.6%. The growth is 51.2% in the assay on MALME-3M melanoma; 77.8% with MDA-MB-231 breast; 14.8% in the assay with RXF 393 renal; 52.3% in the assay on SF-268 CNS; 24.2% in the assay on SF-295 CNS; 23.7% with SF-539 CNS. Besides, the growth with UACC-257 melanoma was 55.2%; in the assay with M14 melanoma, 12.6%.

With `Cc1cc(C)cc(Nc2nccc(-c3c(-c4ccc(F)cc4)ncn3C3CCNCC3)n2)c1`, the growth in the assay with NCI-H23 lung was 43.1%; in the assay with NCI-H226 lung, 32.3%; in the assay with NCI-H322M lung, 32.2%; in the assay on HOP-62 NSCLC, 25.4%; in the assay with NCI-H460 lung, -5.36% (active); in the assay on HOP-92 NSCLC, 26.7%. In addition, the growth was -36.2% (active) in the assay on NCI-H522 lung; 6.65% (active) with A549/ATCC NSCLC; 11.8% in the assay with 786-0 renal; -66% (active) in the assay with COLO 205 colon; 9.38% (active) in the assay on DU-145 prostate; -33.3% (active) with K-562 leukemia. For the same compound, the growth is -36.1% (active) in the assay on MALME-3M melanoma; 7.44% (active) with MDA-MB-231 breast; 18.3% with RXF 393 renal; 28.4% with SF-268 CNS; 5.75% (active) in the assay with SF-295 CNS; 31.3% in the assay on SF-539 CNS. The figures for the growth with UACC-257 melanoma and with M14 melanoma were -50.6% (active) and -86.4% (active), respectively.

As to `O=[N+]([O-])c1ccc(N=Nc2c(O)c(N=Nc3cc([N+](=O)[O-])cc([N+](=O)[O-])c3O)cc(N=Nc3cc(S(=O)(=O)O)cc4cc(S(=O)(=O)O)cc(O)c34)c2O)cc1`, the growth in the assay with NCI-H23 lung is 96.4%; in the assay on NCI-H226 lung, 113%; in the assay on NCI-H322M lung it was 89.3%; in the assay with HOP-62 NSCLC, 98.6%; in the assay with NCI-H460 lung, 105%; in the assay with HOP-92 NSCLC, 101%. The growth in the assay with NCI-H522 lung was 86.6%; with A549/ATCC NSCLC, 102%; with 786-0 renal it was 103%; in the assay with COLO 205 colon, 108%; in the assay on DU-145 prostate, 108%; in the assay on K-562 leukemia it was 77.7%. The growth was 101% in the assay on MALME-3M melanoma; 102% in the assay on MDA-MB-231 breast; 112% in the assay on RXF 393 renal; 101% in the assay with SF-268 CNS; 106% in the assay on SF-295 CNS; 102% with SF-539 CNS. Moreover, the growth is 105% with UACC-257 melanoma and 92.4% in the assay with M14 melanoma.
